Data from PubChem BioAssay (Tox21).
Where “and” joins values, the source holds several entries; their conditions need not be identical. Equal values may be shown once. A structure can be active in one record and inactive in another. Calls of active or inactive are those of the source. Where a call stands in place of a potency, no number is given. Unless noted, the call rests on the fitted dose curve; in most records, active means well fitted curve in the direction sought with a large enough effect in the repeat runs; inconclusive means weak or mixed curves; inactive means no such curve, though single readings can be large; an effect the other way counts as inactive or inconclusive.

How the values were obtained:
[1] = qHTS assay to identify small molecule antagonists of the thyroid receptor (TR) signaling pathway - cell viability counter screen (AID 743064); further: nearly all actives have a fitted effect of over 50% in size; further: potency means the concentration at half of the fitted maximal effect
Outline: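 In-well cytotoxicity read by CellTiter-Fluor (30 min, 37 C) following 23.5 h exposure of GH3 cells bearing a TRE-luciferase sensor. Compounds were added alongside 1 nM (final) T3 to drive TR transactivation.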

[2] = qHTS assay to identify small molecule antagonists of the thyroid receptor (TR) signaling pathway (AID 743065); further: nearly all actives have a fitted effect of over 55% in size; further: potency means the concentration at half of the fitted maximal effect
Outline: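 Antagonism measured as loss of luciferase signal in GH3 cells stably carrying a TRE-luciferase reporter, co-treated with compound and T3 (1 nM final) for 23.5 h at 37 C. Viability was read in the same well by CellTiter-Fluor.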

[3] = tested on: thyroid hormone receptor (rat, GH3 cells); assay: qHTS assay to identify small molecule agonists of the thyroid receptor (TR) signaling pathway (AID 743066; calls by dose curve)
[4] = molecular target: Estrogen receptor (Homo sapiens) (UniProt P03372); assay: qHTS assay to identify small molecule antagonists of the estrogen receptor alpha (ER-alpha) signaling pathway (AID 743069; active means well fitted curve in the direction sought with a large enough effect in the signal ratio in the repeat runs, not every such curve was filed as active; inconclusive means weak or mixed curves, or effect the other way; inactive means no such curve, though single readings can be large or run the other way; the % refers to the signal ratio; further: potency means the concentration at half of the fitted maximal effect)
Outline: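 ER-alpha-UAS-bla GripTite HEK293 line; 2% charcoal-stripped FBS overnight; plated, 4 hr 37C/5% CO2; cpd in DMSO + 17beta-estradiol, 18 hr 37C; LiveBLAzer B/G FRET substrate 2 hr RT; fluorescence intensity.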

[5] = molecular target: Estrogen receptor (Homo sapiens) (UniProt P03372); assay: qHTS assay to identify small molecule agonists of the estrogen receptor alpha (ER-alpha) signaling pathway (AID 743075; calls by dose curve;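 further: HEK293 GripTite cells with ER-alpha and UAS-driven beta-lactamase reporter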; further: potency means the concentration at half of the fitted maximal effect)
[6] = molecular target: Estrogen receptor (Homo sapiens) (UniProt P03372); assay: qHTS assay to identify small molecule agonists of the estrogen receptor alpha (ER-alpha) signaling pathway using the BG1 cell line (AID 743079); further: nearly all actives have a fitted effect of over 20% in size; further: potency means the concentration at half of the fitted maximal effect
[7] = qHTS assay to identify small molecule antagonists of the estrogen receptor alpha (ER-alpha) signaling pathway using the BG1 cell line (AID 743080; calls by dose curve; further: series mostly up to about 70 µM; nearly all actives have a fitted effect of over 25% in size)
Outline: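 Antagonist mode: compounds in DMSO were pinned onto BG1-Luc-4E2 cells alongside 17beta-estradiol agonist, incubated 21.5 h, and ERE-driven luciferase measured with ONE-Glo. Cytotoxicity was multiplexed using CellTiter-Fluor fluorescence.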

[8] = qHTS assay to identify small molecule antagonists of the estrogen receptor alpha (ER-alpha) signaling pathway using the BG1 cell line - cell viability counter screen (AID 743081);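 further: compound given together with 17beta-estradiol as the ER stimulus; nearly all actives have a fitted effect of over 45% in size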; further: potency means the concentration at half of the fitted maximal effect
Aromatase (Homo sapiens) = Aromatase (Homo sapiens) (UniProt P11511); assay: qHTS assay to identify aromatase inhibitors (AID 743083); further: nearly all actives have a fitted effect of over 55% in size; further: potency means the concentration at half of the fitted maximal effect
[9] = qHTS assay to identify small molecule antagonists of the estrogen receptor alpha (ER-alpha) signaling pathway - cell viability counter screen (AID 743074; calls by dose curve;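 further: HEK293 cells carrying ER-alpha-UAS-bla reporter stimulated with 17beta-estradiol; nearly all actives have a fitted effect of over 45% in size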; further: potency means the concentration at half of the fitted maximal effect)

Aromatase (Homo sapiens), sequence (P11511 whole entry, looked up): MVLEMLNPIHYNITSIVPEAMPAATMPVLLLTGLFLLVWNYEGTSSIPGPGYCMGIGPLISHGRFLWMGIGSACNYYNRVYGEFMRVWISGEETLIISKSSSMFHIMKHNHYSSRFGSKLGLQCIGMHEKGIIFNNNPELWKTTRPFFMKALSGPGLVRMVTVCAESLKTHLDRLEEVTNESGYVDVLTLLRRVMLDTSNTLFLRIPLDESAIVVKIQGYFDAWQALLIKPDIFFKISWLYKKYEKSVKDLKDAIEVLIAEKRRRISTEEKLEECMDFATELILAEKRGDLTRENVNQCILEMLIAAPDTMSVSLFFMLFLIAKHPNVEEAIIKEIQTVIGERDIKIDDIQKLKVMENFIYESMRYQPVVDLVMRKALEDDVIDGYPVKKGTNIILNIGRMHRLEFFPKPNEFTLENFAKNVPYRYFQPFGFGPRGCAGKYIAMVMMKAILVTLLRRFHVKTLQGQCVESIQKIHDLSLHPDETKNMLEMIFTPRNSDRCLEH
Estrogen receptor (Homo sapiens), sequence (P03372 whole entry, looked up): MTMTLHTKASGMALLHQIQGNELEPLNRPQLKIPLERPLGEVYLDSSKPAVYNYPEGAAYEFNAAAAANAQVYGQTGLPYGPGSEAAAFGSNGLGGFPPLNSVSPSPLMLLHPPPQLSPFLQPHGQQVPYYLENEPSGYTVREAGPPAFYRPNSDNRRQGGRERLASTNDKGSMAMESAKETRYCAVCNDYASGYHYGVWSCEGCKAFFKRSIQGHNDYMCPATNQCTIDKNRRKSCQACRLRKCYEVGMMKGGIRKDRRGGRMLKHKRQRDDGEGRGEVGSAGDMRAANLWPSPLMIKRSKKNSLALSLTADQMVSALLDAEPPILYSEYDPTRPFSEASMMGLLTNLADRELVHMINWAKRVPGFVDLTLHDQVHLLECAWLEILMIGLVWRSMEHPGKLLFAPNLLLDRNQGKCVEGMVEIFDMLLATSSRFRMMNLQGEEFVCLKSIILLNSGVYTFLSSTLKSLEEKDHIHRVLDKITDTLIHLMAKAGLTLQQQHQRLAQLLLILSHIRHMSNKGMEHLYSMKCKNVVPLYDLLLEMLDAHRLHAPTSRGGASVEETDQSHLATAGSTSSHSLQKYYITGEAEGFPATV

Row | Compound | Potency [1] | Potency [2] | Potency [3] | Potency [4] | Potency [5] | Potency [6] | Potency [7] | Potency [8] | Potency (Aromatase (Homo sapiens)) | Potency [9]
1 | CCO[C@H](Cc1ccc(OCCc2ccc(OS(C)(=O)=O)cc2)cc1)C(=O)O | inactive | inactive | inactive | inactive | inactive | inactive | inactive | inactive | inactive | 
2 | CC(C)(C)OCC1CO1 (centres undefined) | inactive | inactive | inactive |  |  |  |  | inactive |  | inactive
3 | CCOC(=O)C(F)(F)F | inactive | inactive | inactive |  |  |  |  | inactive | inactive | inactive
4 | COC(=O)c1ccc(I)cc1S(=O)(=O)NC(=O)Nc1nc(C)nc(OC)n1 | inactive | inactive |  |  |  |  |  | inactive | inactive | inactive
5 | COc1ccc(S(=O)(=O)N2C(=O)[C@@](c3ccccc3OC)(N3C[C@H](O)C[C@H]3C(=O)N(C)C)c3cc(Cl)ccc32)c(OC)c1 | 34.4 µM (active) | 68.6 µM (active) |  | 43.6 µM [inconclusive] (active) | inactive |  |  |  | 61.1 µM (active) | inactive
6 | C#C[C@]1(O)CC[C@H]2[C@@H]3CCc4cc(OC5CCCC5)ccc4[C@H]3CC[C@@]21C | 18.8 µM (active) | 16.8 µM (active) |  |  |  |  |  | inactive | inactive | inactive
7 | CNCCCCOc1ccccc1Cc1ccccc1 | 11.9 µM (active) | 11.9 µM (active) |  |  | inactive | inactive | inactive | inactive |  | inactive
8 | CC(=O)NO | inactive | inactive | inactive |  |  |  |  | inactive | inactive | inactive
9 | O=C(Nc1ccccc1)c1ccccc1O | inactive | 61.1 µM (active) | inactive |  |  |  |  | inactive | inactive | 
10 | Nc1ccc(S(=O)(=O)Nc2ccccc2)cc1 | inactive | inactive | inactive |  |  |  |  | inactive | inactive | inactive
11 | CC(C)(CO)[N+](=O)[O-] | inactive | inactive | inactive |  |  |  |  | inactive | inactive | 
12 | O=C(O)C1(C(=O)Nc2ccc(Cl)cc2Cl)CC1 | inactive | 68.6 µM (active) | inactive |  | inactive | inactive |  | inactive | inactive | 
13 | COc1cc(C(=O)OCCCN2CCCN(CCCOC(=O)c3cc(OC)c(OC)c(OC)c3)CC2)cc(OC)c1OC | 8.41 µM (active) | 13.3 µM (active) |  | inactive | inactive |  |  | 9.44 µM (active) | inactive | 
14 | C=CC(=O)OCCOc1ccccc1 | inactive | 54.4 µM (active) | inactive |  |  |  |  | inactive | inactive | inactive
15 | CC(=O)c1ccc2c(c1)N(CCCN1CCC(CCO)CC1)c1ccccc1S2 | 10.1 µM (active) | 11.4 µM (active) |  | inactive | inactive | inactive | inactive |  | inactive | inactive
16 | CN(C)C(=O)NC1(c2ccccc2)CCN(CC[C@@]2(c3ccc(F)c(F)c3)CN(C(=O)c3ccccc3)CCO2)CC1 | 31.9 µM (active) | 56.7 µM (active) |  |  |  |  |  |  | inactive | inactive
17 | Cc1cc(N)c2cc(NC(=O)Nc3ccc4nc(C)cc(N)c4c3)ccc2n1 | 29.8 µM (active) | 29.8 µM (active) | inactive |  |  |  |  | inactive | inactive | inactive

Row | Compound | Potency [1] | Potency [2] | Potency [3] | Potency [4] | Potency [5] | Potency [6] | Potency [7] | Potency [8] | Potency (Aromatase (Homo sapiens)) | Potency [9]
18 | CCn1cc(C(=O)O)c(=O)c2cnc(N3CCNCC3)nc21 | inactive | inactive | inactive |  |  |  |  | inactive | inactive | inactive
19 | O=C(O)c1ccccc1Cl | inactive | inactive | inactive |  |  |  |  | inactive | inactive | inactive
20 | CCCCCCCCCc1ccc(OCCOCCO)cc1 | 18.8 µM (active) and inactive | 18.8 µM (active) | inactive |  |  |  |  | 15 µM (active) | 22.8 µM (active) | 15.1 µM (active) and 16.3 µM (active)
21 | O=C1OC(=O)C2C3C=CC(C3)C12 (centres undefined) | inactive | inactive | inactive |  |  |  |  | inactive | inactive | inactive
22 | COc1ccc(C)cc1[N+](=O)[O-] | inactive | inactive | inactive |  |  |  |  | inactive | inactive | inactive
23 | c1ccc(C(O[C@H]2CCCN(CCc3ccc4c(c3)OCO4)C2)c2ccccc2)cc1 | 29.8 µM (active) | 26.6 µM (active) |  | inactive | inactive | inactive | inactive | inactive |  | inactive
24 | CCCCCCCC#N | inactive | inactive | inactive |  |  |  |  | inactive |  | 
25 | CCOc1ccc(N=Nc2ccc(/C=C/c3ccc(N=Nc4ccc(OCC)cc4)cc3S(=O)(=O)O)c(S(=O)(=O)O)c2)cc1 | 47.8 µM (active) | 47.8 µM (active) | inactive |  |  |  |  |  | inactive | inactive
26 | CCCOC(C(=O)OC1CCN(C)CC1)(c1ccccc1)c1ccccc1 | 18.8 µM (active) | 26.6 µM (active) |  | inactive | inactive | inactive | inactive |  | inactive | inactive
27 | CCc1c(C(=O)NN2CCCCC2)nn(-c2ccc(Cl)cc2Cl)c1-c1ccc(Br)cc1 | 15.4 µM (active) | 8.63 µM (active) |  | 13.8 µM [inconclusive] (active) | inactive | 27.3 µM (active) |  | inactive |  | inactive
28 | CC(C)(COC(=O)c1ccccc1)COC(=O)c1ccccc1 | inactive | inactive | inactive |  |  |  |  | inactive | inactive | inactive
29 | COC(C)(C)CCO | inactive | inactive | inactive |  |  |  |  | inactive | inactive | inactive
30 | CC(=O)c1ccc2c(c1)N(CCCN(C)C)c1ccccc1S2 | 10.1 µM (active) | 10.1 µM (active) |  | inactive | inactive | inactive | inactive | inactive |  | inactive
31 | Clc1ccc2c(c1)CCc1cccnc1C2=C1CCNCC1 | 10.6 µM (active) | 9.44 µM (active) |  | inactive | inactive |  |  | inactive |  | 
32 | CCCCc1ncc(/C=C(\Cc2cccs2)C(=O)O)n1Cc1ccc(C(=O)O)cc1 | inactive | inactive | inactive |  |  |  |  | inactive | inactive | inactive
33 | OCc1cc(C(O)CNCCCCCCOCCCCc2ccccc2)ccc1O (centres undefined) | 7.5 µM (active) and 11.9 µM (active) | 10.6 µM (active) and 8.41 µM (active) |  | inactive | inactive |  |  | 23.7 µM (active) | 26.6 µM (active) | inactive
34 | CCN(CC)CCNc1ccc(CNC=O)c2sc3ccc(OC)cc3c(=O)c12 | 8.63 µM (active) | 24.3 µM (active) |  |  | 4.36 µM [inconclusive] (active) | 2.73 µM (active) |  | 4.86 µM (active) | 38.6 µM (active) | inactive
